Measurements as given in PubChem BioAssay (NCI).
The panel holds about 79,000 compounds, 15% with a hit somewhere; the sample as a whole holds those more often. Calls of active or inactive are those of the source. Rule as the data show it: active = growth inhibition above about 70%; inactive = the rest.

Columns and labels:
[1] = NCI Yeast Anticancer Drug Screen. Data for the rad52 strain (AID 147);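 also: 0% = growth of vehicle-treated control cultures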; details: S. cerevisiae rad52 mutant growth inhibition, stronger effect = higher value
Summary of the method: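 Genetically altered yeast (DNA damage repair defect) treated with compound; inhibition calculated relative to vehicle.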

[2] = NCI Yeast Anticancer Drug Screen. Data for the wt1 strain (AID 149);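 also: 0% = growth of vehicle-treated wt1 cultures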; details: S. cerevisiae wt1 strain (SPY 50644) growth inhibition, stronger effect = higher value
Summary of the method: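 Readout: yeast growth inhibition, normalised to vehicle controls, in the wt1 strain exposed to test compounds.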

[3] = NCI Yeast Anticancer Drug Screen. Data for the rad50EPP+ strain (AID 151);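 also: 0% = growth of vehicle-treated control cultures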; details: S. cerevisiae rad50 mutant strain, stronger effect = higher value
Summary of the method: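 Strain rad50EPP+; compound exposure; % growth inhibition vs vehicle.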

[4] = NCI Yeast Anticancer Drug Screen. Data for the mgt1 strain (AID 153); details: S. cerevisiae mgt1 mutant growth inhibition, stronger effect = higher value
Summary of the method: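 Read-out: yeast growth inhibition vs vehicle control. Strain mgt1, drawn from a panel altered in DNA damage repair or cell cycle control.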

[5] = NCI Yeast Anticancer Drug Screen. Data for the rad50 strain (AID 155);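 also: 0% = growth of vehicle-only cultures of the same strain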; details: S. cerevisiae rad50 strain growth inhibition, stronger effect = higher value
Summary of the method: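 Compounds were tested on a yeast strain with an engineered DNA damage repair alteration; the reported value is growth inhibition normalised to vehicle treatment.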

[6] = NCI Yeast Anticancer Drug Screen. Data for the mec2-1 strain (AID 157); details: S. cerevisiae mec2-1 strain, stronger effect = higher value
Summary of the method: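 Cells of the genetically defined mec2-1 yeast strain are incubated with test compound. Inhibition of growth is calculated against vehicle-treated controls.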

[7] = NCI Yeast Anticancer Drug Screen. Data for the rad14 strain (AID 159);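 also: 0% = growth of vehicle-treated control cultures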; details: S. cerevisiae rad14 strain growth inhibition, stronger effect = higher value
Summary of the method: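 Compound-treated yeast with a defined DNA-repair lesion; growth inhibition normalised to vehicle-treated cultures.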

[8] = NCI Yeast Anticancer Drug Screen. Data for the sgs1 mgt1 strain (AID 161);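 also: 0% = growth of cultures given vehicle only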; details: S. cerevisiae sgs1 mgt1 strain, stronger effect = higher value
Summary of the method: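 Inhibition of yeast growth, normalised to vehicle-treated controls, is reported for a strain bearing genetic alterations in DNA damage repair.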

[9] = NCI Yeast Anticancer Drug Screen. Data for the CLN2oe strain (AID 163);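 also: 0% = growth of vehicle-only control cultures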; details: S. cerevisiae CLN2oe strain, stronger effect = higher value
Summary of the method: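 Strain altered in cell-cycle control, incubated with compound; growth compared to solvent-treated controls.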

[10] = NCI Yeast Anticancer Drug Screen. Data for the cln2 rad14 strain (AID 165);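 also: 0% = growth equal to vehicle treated cultures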; details: S. cerevisiae cln2 rad14 strain, stronger effect = higher value
Summary of the method: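 The screen exposed genetically defined yeast (cln2 rad14) to test compounds and scored growth inhibition relative to vehicle-treated controls.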

[11] = NCI Yeast Anticancer Drug Screen. Data for the bub3 strain (AID 167); details: S. cerevisiae bub3 mutant strain, stronger effect = higher value
Summary of the method: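 Growth of a checkpoint-deficient yeast mutant is measured after compound exposure. Values represent inhibition relative to vehicle.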

[12] = NCI Yeast Anticancer Drug Screen. Data for the wt2 strain (AID 169);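 also: 0% = growth of vehicle-treated yeast cultures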; details: S. cerevisiae wt2 strain growth inhibition, stronger effect = higher value
Summary of the method: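 Steps: yeast strain treated with compound; growth recorded; inhibition calculated relative to cultures given vehicle alone.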

[13] = NCI Yeast Anticancer Drug Screen. Data for the mlh1 strain (AID 171);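 also: 0% = growth of vehicle-treated control cultures of the same strain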; details: S. cerevisiae mlh1 strain growth inhibition, stronger effect = higher value
Summary of the method: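 Yeast screen: mutant strain plus compound, growth scored against vehicle control wells.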

[14] = NCI Yeast Anticancer Drug Screen. Data for the sgs1 strain (AID 173);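 also: 0% = growth of vehicle-only control cultures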; details: S. cerevisiae sgs1 mutant, stronger effect = higher value
Summary of the method: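 Inhibition of yeast growth served as the measure. The mutant strain was treated with each compound, and growth was normalised to cultures receiving vehicle alone.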

[15] = NCI Yeast Anticancer Drug Screen. Data for the mlh1 rad18 strain (AID 175); details: S. cerevisiae mlh1 rad18 strain growth inhibition, stronger effect = higher value
Summary of the method: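 Compound-treated yeast growth, normalised to vehicle controls. Strain bears defined DNA repair mutations.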

[16] = NCI Yeast Anticancer Drug Screen. Data for the rad18 strain (AID 177); details: S. cerevisiae rad18 mutant growth inhibition, stronger effect = higher value
Summary of the method: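 Inhibition values reflect reduced yeast growth compared with vehicle-treated controls, using a strain engineered with a DNA damage repair defect.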

[17] = at 5.0 µM (retest, dose inferred, filed as 0.5)
[18] = at 50.0 µM (retest, dose inferred, filed as 5.0)

Measured: growth inhibition

CNC(=S)N/N=C(/C)CCC/C(C)=N/NC(=S)NC
active: [5]; at 11.0 µM 87% | [5]; at 33.0 µM 89% | [5]; at 100.0 µM 92% | [9]; at 1.2 µM 80% | [9]; at 3.7 µM 97% | [9]; at 11.0 µM 98% | [9]; at 33.0 µM 98% | [9]; at 100.0 µM 97% | [11]; [17] 70% | [11]; at 33.0 µM 73% | [11]; at 100.0 µM 74% | [12]; at 11.0 µM 78% | [12]; at 33.0 µM 72%
inactive: [1]; at 1.2 µM 28% | [1]; at 3.7 µM 54% | [1]; at 11.0 µM 64% | [1]; at 33.0 µM 64% | [1]; at 100.0 µM 68% | [2]; at 1.2 µM 1% | [2]; at 3.7 µM 35% | [2]; at 11.0 µM 48% | [2]; at 33.0 µM 45% | [2]; at 100.0 µM 44% | [3]; at 1.2 µM -9% | [3]; at 3.7 µM 17% | [3]; at 11.0 µM 37% | [3]; at 33.0 µM 59% | [3]; at 100.0 µM 43% | [4]; at 1.2 µM 3% | [4]; at 3.7 µM 12% | [4]; at 11.0 µM 22% | [4]; at 33.0 µM 22% | [4]; at 100.0 µM 32% | [5]; at 1.2 µM 36% | [5]; at 3.7 µM 67% | [5]; [17] 40% | [5]; [18] 37% | [5]; at 50.0 µM 66.8% | [6]; at 1.2 µM 27% | [6]; at 3.7 µM 42% | [6]; [17] 66% | [6]; at 11.0 µM 53% | [6]; at 33.0 µM 48% | [6]; [18] 55% | [6]; at 50.0 µM 43.4% | [6]; at 100.0 µM 35% | [7]; at 1.2 µM 30% | [7]; at 3.7 µM 44% | [7]; at 11.0 µM 61% | [7]; at 33.0 µM 61% | [7]; at 100.0 µM 52% | [8]; [17] 48% | [8]; [18] 53% | [8]; at 50.0 µM 66.5% | [10]; [17] 21% | [10]; [18] -2% | [10]; at 50.0 µM 27.2% | [11]; at 1.2 µM 43% | [11]; at 3.7 µM 62% | [11]; at 11.0 µM 65% | [11]; [18] 69% | [11]; at 50.0 µM 54.4% | [12]; at 1.2 µM 16% | [12]; at 3.7 µM 58% | [12]; at 100.0 µM 67% | [13]; at 1.2 µM -2% | [13]; at 3.7 µM 34% | [13]; at 11.0 µM 52% | [13]; at 33.0 µM 37% | [13]; at 100.0 µM 40% | [14]; at 1.2 µM 14% | [14]; at 3.7 µM 24% | [14]; at 11.0 µM 65% | [14]; at 33.0 µM 63% | [14]; at 100.0 µM 62% | [15]; [17] 55% | [15]; [18] 63% | [15]; at 50.0 µM 62.4% | [16]; at 1.2 µM 1% | [16]; at 3.7 µM 21% | [16]; at 11.0 µM 19% | [16]; at 33.0 µM 24% | [16]; at 100.0 µM 37%

COc1cc2c(cc1O)[C@H](C)C(c1ccccc1OC)O2 (stereo partly specified)
active: [1]; at 100.0 µM 96% | [2]; at 100.0 µM 96% | [4]; at 100.0 µM 97% | [5]; at 100.0 µM 96% | [6]; at 100.0 µM 95% | [7]; at 100.0 µM 96% | [9]; at 100.0 µM 97% | [11]; [18] 81% | [11]; at 100.0 µM 97% | [12]; at 100.0 µM 96% | [13]; at 100.0 µM 97% | [14]; at 100.0 µM 96% | [16]; at 100.0 µM 94%
inactive: [1]; at 1.2 µM -41% | [1]; at 3.7 µM -34% | [1]; at 11.0 µM -31% | [1]; at 33.0 µM -19% | [2]; at 1.2 µM -11% | [2]; at 3.7 µM -13% | [2]; at 11.0 µM -13% | [2]; at 33.0 µM -17% | [3]; at 1.2 µM -39% | [3]; at 3.7 µM -68% | [3]; at 11.0 µM -54% | [3]; at 33.0 µM -8% | [3]; at 100.0 µM 19% | [4]; at 1.2 µM 1% | [4]; at 3.7 µM 5% | [4]; at 11.0 µM -4% | [4]; at 33.0 µM 33% | [5]; at 1.2 µM -4% | [5]; at 3.7 µM -2% | [5]; [17] -13% | [5]; at 11.0 µM -8% | [5]; at 33.0 µM 4% | [5]; [18] 4% | [5]; at 50.0 µM 15.5% | [6]; at 1.2 µM -27% | [6]; at 3.7 µM -15% | [6]; [17] -44% | [6]; at 11.0 µM -20% | [6]; at 33.0 µM 6% | [6]; [18] 13% | [6]; at 50.0 µM 17.6% | [7]; at 1.2 µM -7% | [7]; at 3.7 µM -11% | [7]; at 11.0 µM -11% | [7]; at 33.0 µM 7% | [8]; [17] -16% | [8]; [18] 59% | [8]; at 50.0 µM 68% | [9]; at 1.2 µM 14% | [9]; at 3.7 µM 9% | [9]; at 11.0 µM 5% | [9]; at 33.0 µM 18% | [10]; [17] 26% | [10]; [18] 24% | [10]; at 50.0 µM 29.9% | [11]; at 1.2 µM 24% | [11]; at 3.7 µM 32% | [11]; [17] 20% | [11]; at 11.0 µM 22% | [11]; at 33.0 µM 55% | [11]; at 50.0 µM 62.4% | [12]; at 1.2 µM -26% | [12]; at 3.7 µM -32% | [12]; at 11.0 µM -26% | [12]; at 33.0 µM -4% | [13]; at 1.2 µM 17% | [13]; at 3.7 µM 24% | [13]; at 11.0 µM -2% | [13]; at 33.0 µM 47% | [14]; at 1.2 µM -10% | [14]; at 3.7 µM -17% | [14]; at 11.0 µM -12% | [14]; at 33.0 µM 10% | [15]; [17] 1% | [15]; [18] 22% | [15]; at 50.0 µM 19.6% | [16]; at 1.2 µM -9% | [16]; at 3.7 µM -22% | [16]; at 11.0 µM 11% | [16]; at 33.0 µM 20%
